Experimental data published in PubChem BioAssay (NCI).
This is part of a sample that, as a whole, favours compounds with a hit. Of some 79,000 tested, about 15% had one in any assay. The source made the active and inactive calls. Rule as the data show it: active = growth inhibition above about 70%; inactive = the rest.

Columns and labels:
[1] = NCI Yeast Anticancer Drug Screen. Data for the mec2-1 strain (AID 157); settings: S. cerevisiae mec2-1 strain, active compounds read high
In short: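 mec2-1 yeast strain, carrying an alteration in DNA damage repair or cell cycle control, was exposed to compounds; growth inhibition was measured relative to vehicle-treated controls.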

[2] = NCI Yeast Anticancer Drug Screen. Data for the rad14 strain (AID 159);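 also: 0% = growth of vehicle-treated control cultures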; settings: S. cerevisiae rad14 strain growth inhibition, active compounds read high
In short: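 Test compounds were applied to a repair-deficient yeast strain. Its growth was then compared with that of cultures given vehicle alone, and inhibition was expressed relative to those controls.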

[3] = NCI Yeast Anticancer Drug Screen. Data for the CLN2oe strain (AID 163);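 also: 0% = growth of vehicle-only control cultures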; settings: S. cerevisiae CLN2oe strain, active compounds read high
In short: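 Yeast cells carrying a defined cell-cycle control alteration were exposed to test compounds. Growth inhibition was scored against vehicle-treated control cultures.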

[4] = NCI Yeast Anticancer Drug Screen. Data for the cln2 rad14 strain (AID 165);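 also: 0% = growth equal to vehicle treated cultures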; settings: S. cerevisiae cln2 rad14 strain, active compounds read high
In short: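 Yeast carrying cln2 and rad14 alterations (cell cycle control and DNA damage repair) were exposed to compounds. Growth inhibition was measured against vehicle-treated controls.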

[5] = NCI Yeast Anticancer Drug Screen. Data for the bub3 strain (AID 167); settings: S. cerevisiae bub3 mutant strain, active compounds read high
In short: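 Yeast carrying a defined mutation is treated with each compound, and growth is compared with that of vehicle-exposed cells to give inhibition.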

[6] = NCI Yeast Anticancer Drug Screen. Data for the wt2 strain (AID 169);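 also: 0% = growth of vehicle-treated yeast cultures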; settings: S. cerevisiae wt2 strain growth inhibition, active compounds read high
In short: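 Yeast cells were exposed to test compounds, and growth inhibition was measured relative to vehicle-treated controls.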

[7] = NCI Yeast Anticancer Drug Screen. Data for the mlh1 strain (AID 171);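 also: 0% = growth of vehicle-treated control cultures of the same strain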; settings: S. cerevisiae mlh1 strain growth inhibition, active compounds read high
In short: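 Yeast carrying a defined genetic alteration in DNA damage repair or cell cycle control were exposed to test compounds. Growth inhibition was measured relative to vehicle-treated controls.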

[8] = NCI Yeast Anticancer Drug Screen. Data for the mlh1 rad18 strain (AID 175); settings: S. cerevisiae mlh1 rad18 strain growth inhibition, active compounds read high
In short: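 Growth inhibition of the yeast strain was measured after compound exposure and expressed relative to vehicle-treated controls. The strain carries defined defects in DNA damage repair.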

[9] = NCI Yeast Anticancer Drug Screen. Data for the rad18 strain (AID 177); settings: S. cerevisiae rad18 mutant growth inhibition, active compounds read high
In short: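 Yeast carrying a defined DNA damage repair alteration were exposed to compounds. Growth inhibition was expressed relative to vehicle-treated controls.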

[10] = NCI Yeast Anticancer Drug Screen. Data for the rad52 strain (AID 147);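 also: 0% = growth of vehicle-treated control cultures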; settings: S. cerevisiae rad52 mutant growth inhibition, active compounds read high
In short: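 Yeast strain carrying a DNA damage repair alteration was exposed to test compounds. Growth inhibition was measured relative to vehicle-treated controls.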

[11] = NCI Yeast Anticancer Drug Screen. Data for the wt1 strain (AID 149);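 also: 0% = growth of vehicle-treated wt1 cultures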; settings: S. cerevisiae wt1 strain (SPY 50644) growth inhibition, active compounds read high
In short: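 wt1 yeast, compound-treated; % growth inhibition vs vehicle control.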

[12] = NCI Yeast Anticancer Drug Screen. Data for the rad50EPP+ strain (AID 151);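 also: 0% = growth of vehicle-treated control cultures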; settings: S. cerevisiae rad50 mutant strain, active compounds read high
In short: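 Yeast strain carrying rad50 alteration (rad50EPP+) exposed to compounds; growth inhibition measured relative to vehicle-treated controls.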

[13] = NCI Yeast Anticancer Drug Screen. Data for the mgt1 strain (AID 153); settings: S. cerevisiae mgt1 mutant growth inhibition, active compounds read high
In short: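 Yeast mgt1 strain (DNA repair/cell-cycle alteration panel) exposed to compounds; growth inhibition measured relative to vehicle-treated controls.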

[14] = NCI Yeast Anticancer Drug Screen. Data for the rad50 strain (AID 155);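 also: 0% = growth of vehicle-only cultures of the same strain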; settings: S. cerevisiae rad50 strain growth inhibition, active compounds read high
In short: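 Genetically altered yeast (DNA repair pathway); compound treatment; growth inhibition vs vehicle ctrl.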

[15] = NCI Yeast Anticancer Drug Screen. Data for the sgs1 strain (AID 173);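 also: 0% = growth of vehicle-only control cultures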; settings: S. cerevisiae sgs1 mutant, active compounds read high
In short: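 Yeast mutant strains carrying defined defects in DNA damage repair or cell cycle control were exposed to test compounds. Growth inhibition was scored against vehicle-treated controls.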

[16] = at 5.0 µM (retest, dose inferred, filed as 0.5)
[17] = at 50.0 µM (retest, dose inferred, filed as 5.0)

Measured: growth inhibition

O=C1OC2C(O1)C1(Cl)C(Cl)=C(Cl)C2(Cl)C1(Cl)Cl (stereo not given)
inactive: [1]; at 100.0 µM -3% | [2]; at 1.2 µM -4% | [2]; at 3.7 µM -6% | [2]; at 11.0 µM -3% | [2]; at 33.0 µM -7% | [2]; at 100.0 µM -1% | [3]; at 1.2 µM -4% | [3]; at 3.7 µM -5% | [3]; at 11.0 µM -6% | [3]; at 33.0 µM -12% | [3]; at 100.0 µM -7% | [4]; [16] 1% | [4]; [17] 61% | [5]; at 1.2 µM -6% | [5]; at 3.7 µM -4% | [5]; [16] 0% | [5]; at 11.0 µM -9% | [5]; at 33.0 µM -10% | [5]; at 100.0 µM -19% | [6]; at 1.2 µM -13% | [6]; at 3.7 µM -5% | [6]; at 11.0 µM -6% | [6]; at 33.0 µM -7% | [6]; at 100.0 µM -7% | [7]; at 1.2 µM -1% | [7]; at 3.7 µM 0% | [7]; at 11.0 µM 2% | [7]; at 33.0 µM 1% | [7]; at 100.0 µM 2% | [8]; [16] 7% | [9]; at 1.2 µM -4% | [9]; at 3.7 µM 0% | [9]; at 11.0 µM -1% | [9]; at 33.0 µM -2% | [9]; at 100.0 µM 2%
active: [4]; at 50.0 µM 78.5% | [5]; [17] 75% | [5]; at 50.0 µM 98% | [8]; [17] 90% | [8]; at 50.0 µM 74.2%

[O-][n+]1c2cccc(O)c2[n+]([O-])c2cccc(O)c21
active: [10]; at 11.0 µM 89% | [10]; at 33.0 µM 93% | [10]; at 100.0 µM 95% | [12]; at 11.0 µM 89% | [12]; at 33.0 µM 94% | [12]; at 100.0 µM 96% | [14]; at 11.0 µM 85% | [14]; at 33.0 µM 92% | [14]; [17] 95% | [14]; at 50.0 µM 86.4% | [14]; at 100.0 µM 95% | [1]; [17] 80% | [4]; [17] 94% | [4]; at 50.0 µM 82.8% | [5]; [17] 72% | [8]; [17] 94% | [9]; at 3.7 µM 75% | [9]; at 11.0 µM 92% | [9]; at 33.0 µM 94% | [9]; at 100.0 µM 94%
inactive: [10]; at 1.2 µM 23% | [10]; at 3.7 µM 57% | [11]; at 1.2 µM 2% | [11]; at 3.7 µM 2% | [11]; at 11.0 µM 7% | [11]; at 33.0 µM 10% | [11]; at 100.0 µM 15% | [12]; at 1.2 µM 25% | [12]; at 3.7 µM 63% | [13]; at 1.2 µM 3% | [13]; at 3.7 µM 10% | [13]; at 11.0 µM 8% | [13]; at 33.0 µM 2% | [13]; at 100.0 µM 18% | [14]; at 1.2 µM 24% | [14]; at 3.7 µM 55% | [14]; [16] 15% | [1]; at 1.2 µM 3% | [1]; at 3.7 µM 9% | [1]; [16] 15% | [1]; at 11.0 µM 18% | [1]; at 33.0 µM 26% | [1]; at 50.0 µM 35.8% | [1]; at 100.0 µM 46% | [2]; at 1.2 µM 2% | [2]; at 3.7 µM 23% | [2]; at 11.0 µM 12% | [2]; at 33.0 µM 20% | [2]; at 100.0 µM 38% | [3]; at 1.2 µM 0% | [3]; at 3.7 µM 0% | [3]; at 11.0 µM 3% | [3]; at 33.0 µM 11% | [3]; at 100.0 µM 11% | [4]; [16] 65% | [5]; at 1.2 µM 4% | [5]; at 3.7 µM 3% | [5]; [16] 0% | [5]; at 11.0 µM 0% | [5]; at 33.0 µM 3% | [5]; at 50.0 µM 42.8% | [5]; at 100.0 µM 1% | [7]; at 1.2 µM 3% | [7]; at 3.7 µM 0% | [7]; at 11.0 µM 11% | [7]; at 33.0 µM 18% | [7]; at 100.0 µM 44% | [15]; at 1.2 µM 6% | [15]; at 3.7 µM 14% | [15]; at 11.0 µM 31% | [15]; at 33.0 µM 46% | [15]; at 100.0 µM 66% | [8]; [16] -7% | [8]; at 50.0 µM 57.2% | [9]; at 1.2 µM 31%

CC1(C)N=C(N)N=C(N)N1c1cccc(N)c1.[Sn]
active: [8]; [17] 78%
inactive: [10]; at 1.2 µM 18% | [10]; at 3.7 µM 21% | [10]; at 11.0 µM 19% | [10]; at 33.0 µM 24% | [10]; at 100.0 µM 43% | [11]; at 1.2 µM 21% | [11]; at 3.7 µM 17% | [11]; at 11.0 µM 17% | [11]; at 33.0 µM 29% | [11]; at 100.0 µM 47% | [12]; at 1.2 µM -2% | [12]; at 3.7 µM -3% | [12]; at 11.0 µM -1% | [12]; at 33.0 µM -5% | [12]; at 100.0 µM -7% | [14]; at 1.2 µM 5% | [14]; at 3.7 µM 6% | [14]; [16] 24% | [14]; at 11.0 µM 6% | [14]; at 33.0 µM 24% | [14]; [17] 36% | [14]; at 50.0 µM 9.35% | [14]; at 100.0 µM 36% | [1]; at 1.2 µM 2% | [1]; at 3.7 µM 6% | [1]; [16] 7% | [1]; at 11.0 µM 2% | [1]; at 33.0 µM 15% | [1]; [17] 28% | [1]; at 50.0 µM -20.9% | [1]; at 100.0 µM 33% | [2]; at 1.2 µM 5% | [2]; at 3.7 µM 9% | [2]; at 11.0 µM 7% | [2]; at 33.0 µM 18% | [2]; at 100.0 µM 34% | [3]; at 1.2 µM -10% | [3]; at 3.7 µM -1% | [3]; at 11.0 µM -3% | [3]; at 33.0 µM -2% | [3]; at 100.0 µM -7% | [4]; [16] 5% | [4]; [17] 28% | [4]; at 50.0 µM -12.1% | [5]; at 1.2 µM -8% | [5]; at 3.7 µM -13% | [5]; [16] 9% | [5]; at 11.0 µM -18% | [5]; at 33.0 µM 4% | [5]; [17] 29% | [5]; at 50.0 µM 5.75% | [5]; at 100.0 µM 17% | [6]; at 1.2 µM -3% | [6]; at 3.7 µM -4% | [6]; at 11.0 µM -1% | [6]; at 33.0 µM 0% | [6]; at 100.0 µM 1% | [7]; at 1.2 µM 11% | [7]; at 3.7 µM 22% | [7]; at 11.0 µM 16% | [7]; at 33.0 µM 29% | [7]; at 100.0 µM 44% | [8]; [16] 43% | [8]; at 50.0 µM -49.6% | [9]; at 1.2 µM -3% | [9]; at 3.7 µM 2% | [9]; at 11.0 µM 4% | [9]; at 33.0 µM 17% | [9]; at 100.0 µM 35%
